Laboratory results as given in PubChem BioAssay (NCI).
Several values for one entry are separate records, joined by “and”; a condition that tells them apart may be missing. Equal entries are not always repeated. The panel holds about 83,000 compounds, 20% with a hit somewhere; the sample as a whole holds those more often.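 Plates (96-well) were seeded with cells, treated with compound at one concentration, and incubated for 48 hours before percent growth was determined.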 The source holds several records for some structures; these can differ, active in one and inactive in another. Activity calls are given as the source filed them. How the source made its calls: active means growth percent below 10; inactive means the rest.

Columns and labels:
Assay in all cases: NCI-60 one-dose screen, 48 h (100 = growth as untreated, 0 = no growth, -100 = all killed)
NCI-H226 lung = details: 10 µM
NCI-H322M lung = details: 10 µM
HOP-62 NSCLC = details: 10 µM
NCI-H460 lung = details: 10 µM
A549/ATCC NSCLC = details: 10 µM
786-0 renal = details: 10 µM
DU-145 prostate = details: 10 µM
SF-268 CNS = details: 10 µM
SF-295 CNS = details: 10 µM
SF-539 CNS = details: 10 µM
HCT-15 colon = details: 10 µM
HT29 colon = details: 10 µM
SNB-75 CNS = details: 10 µM
SNB-19 CNS = details: 10 µM
U251 CNS = details: 10 µM
PC-3 prostate = details: 10 µM
EKVX NSCLC = details: 10 µM
UO-31 renal = details: 10 µM
ACHN renal = details: 10 µM
HL-60(TB) leukemia = details: 10 µM unless noted

Measured: growth

C=C1[C@@H](C)C2[C@H](Cc3ccccc3)NC(=O)[C@]23[C@H](OC(C)=O)/C=C/[C@@](C)(O)C(=O)[C@@H](C)C/C=C/[C@H]3[C@@H]1O (stereo not given in full)
inactive: NCI-H226 lung 53.4% | NCI-H322M lung 87.9% | NCI-H460 lung 26.3% | A549/ATCC NSCLC 22.7% | 786-0 renal 28.8% | DU-145 prostate 48% | SF-268 CNS 34.5% | SF-295 CNS 51.4% | SF-539 CNS 24% | HCT-15 colon 45.8% | HT29 colon 11.8% | SNB-19 CNS 50.4% | U251 CNS 29.1% | PC-3 prostate 69.4% | EKVX NSCLC 50.5% | ACHN renal 41.9% | HL-60(TB) leukemia 31.7%
active: HOP-62 NSCLC 9.38% | SNB-75 CNS -10.7% | UO-31 renal -14.6%

C[C@@H]1C[C@H]2C(=O)O[C@@H](C)C(NC(=O)[C@H](Cc3cc(F)cc(F)c3)NC(=O)Nc3ccc(OS(=O)(=O)F)cc3)C(=O)N3CCC[C@H]3C(=O)N3CCO[C@H](C)[C@H]3C(=O)N[C@@H](CO)C(=O)N2C1 (stereo not given in full)
active: NCI-H226 lung -3.99%
inactive: NCI-H322M lung 54% | HOP-62 NSCLC 33% | NCI-H460 lung 17% | A549/ATCC NSCLC 31% | 786-0 renal 42.7% | DU-145 prostate 28% | SF-268 CNS 33.2% | SF-295 CNS 11.4% | SF-539 CNS 39.5% | HCT-15 colon 82.9% | HT29 colon 34.6% | SNB-75 CNS 34.4% | SNB-19 CNS 24.2% | U251 CNS 29.6% | PC-3 prostate 19.9% | EKVX NSCLC 34% | UO-31 renal 88.7% | ACHN renal 93.5% | HL-60(TB) leukemia 13.3%

CC(C)=CCc1c2c(c(O)c3c1O[C@]14C(=C[C@@H]5C[C@H]1C(C)(C)O[C@@]4(C/C=C(/C)C(=O)O)C5=O)C3=O)C=CC(C)(C)O2
active: NCI-H226 lung -2.64% | NCI-H322M lung -84.9% | HOP-62 NSCLC -71.1% | NCI-H460 lung -67.4% | A549/ATCC NSCLC -43.9% | 786-0 renal -82.7% | DU-145 prostate -100% | SF-268 CNS -75.1% | SF-295 CNS -64.5% | SF-539 CNS -38.9% | HCT-15 colon -72.5% | HT29 colon -86.7% | SNB-75 CNS -62.3% | SNB-19 CNS -50.9% | U251 CNS -87.7% | PC-3 prostate -37.8% | EKVX NSCLC -62.3% | UO-31 renal -76% | ACHN renal -82.6% | HL-60(TB) leukemia -33.7%

COc1cc(C)c(-c2ccc(OC)c(=O)cc2C)c(OC)c1OC
-24.6% (active) and 98.8% (inactive): HL-60(TB) leukemia
4.37% (active) and 113% (inactive): HT29 colon
6.39% (active) and 100% (inactive): SF-295 CNS
4.53% (active) and 103% (inactive): NCI-H460 lung
-7.85% (active) and 94.9% (inactive): SF-539 CNS
inactive: NCI-H226 lung 41.8% and 98.4% | NCI-H322M lung 46.5% and 104% | HOP-62 NSCLC 31.5% and 98.7% | A549/ATCC NSCLC 17.6% and 98.4% | 786-0 renal 37.8% and 101% | DU-145 prostate 13.3% and 104% | SF-268 CNS 37.5% and 103% | HCT-15 colon 12% and 101% | SNB-75 CNS 28.3% and 93.6% | SNB-19 CNS 20.1% and 96.6% | U251 CNS 11.9% and 104% | PC-3 prostate 19% and 95.8% | EKVX NSCLC 36.6% and 97.1% | UO-31 renal 47.5% and 88.6% | ACHN renal 31.9% and 105%

C/C=C/CC(C)C(O)[C@H](NC(=O)[C@@H]1CCCN1C(=O)C(C)(C)NC(=O)CCCCCCCCC)C(=O)N[C@@](C)(CC)C(=O)N[C@@H](CCC(N)=O)C(=O)N[C@H](CCC(N)=O)C(=O)NC(C)(C)C(=O)NC(C)(C)C(=O)N[C@@H](CCC(N)=O)C(=O)N[C@H](CC(C)C)C(=O)N[C@H](CO)CC(C)C (stereo not given in full)
active: DU-145 prostate -94.5% and -42.1% | SF-268 CNS -77% and 4.8% | SF-295 CNS -64.6% and -30.2% | SNB-75 CNS -55.9% and -38.8%
-12.3% (active) and 28.3% (inactive): HOP-62 NSCLC
-39.5% (active) and 25.2% (inactive): 786-0 renal
-89.3% (active) and 13.7% (inactive): U251 CNS
-0.538% (active) and 75.5% (inactive): NCI-H226 lung
-56.6% (active) and 12.7% (inactive): NCI-H460 lung
-69.3% (active) and 12% (inactive): SF-539 CNS
0.155% (active) and 23% (inactive): EKVX NSCLC
inactive: NCI-H322M lung 31% and 67.6% | A549/ATCC NSCLC 78.8% and 99.8% | HCT-15 colon 38% and 89.3% | HT29 colon 58.1% and 90.2% | PC-3 prostate 21.4% and 32.4% | UO-31 renal 39.1% and 62.6% | ACHN renal 40.3% and 68.4%
-28.9% (active) and 35.2% (inactive): SNB-19 CNS
1.3% (active) and 79.5% (inactive): HL-60(TB) leukemia
